About 410 targets per protein were measured; listed, in parts, are those with the strongest signals and a random draw of the rest.
Experiments:
Assay in all cases: glycan array binding signal (z-score within array); higher = stronger binding
Conditions in all cases: glycan notation: IUPAC condensed, linker removed
[1] = target: Fuc(a1-2)Gal(b1-3)GalNAc(b1-4)[Neu5Ac(a2-3)]Gal(b1-4)Glc
Procedure, shortened: (§1)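 Glycan array data came from 3228 arrays in the Consortium for Functional Glycomics database, and only arrays with an available protein sequence were kept. Glycan names were put into IUPAC-condensed notation, and columns mapping to the same glycan were averaged. The binding signal is a within-array Z-score, averaged across arrays of one protein sequence run at different concentrations or buffers and across linkers. A negative Z-score can be read as non-binding.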

[2] = target: Fuc(a1-2)Gal(b1-3)[Fuc(a1-4)]GlcNAc(b1-3)[Fuc(a1-3)[Gal(b1-4)]GlcNAc(b1-6)]Gal(b1-4)Glc
Procedure, shortened: as §1

[3] = target: Fuc(a1-2)Gal(b1-4)GlcNAc(b1-2)Man(a1-3)[Fuc(a1-2)Gal(b1-4)GlcNAc(b1-2)Man(a1-6)]Man(b1-4)GlcNAc(b1-4)GlcNAc
Procedure, shortened: as §1

[4] = target: Fuc(a1-2)Gal(b1-4)GlcNAc(b1-2)Man(a1-3)[Fuc(a1-2)Gal(b1-4)GlcNAc(b1-2)Man(a1-6)]Man(b1-4)GlcNAc(b1-4)[Fuc(a1-6)]GlcNAc
Procedure, shortened: as §1

[5] = target: Fuc(a1-2)Gal(b1-4)GlcNAc(b1-3)Gal(b1-4)GlcNAc(b1-3)Gal(b1-4)GlcNAc
Procedure, shortened: as §1

[6] = target: Fuc(a1-2)Gal(b1-4)[Fuc(a1-3)]GlcNAc(b1-2)Man(a1-3)[Fuc(a1-2)Gal(b1-4)[Fuc(a1-3)]GlcNAc(b1-2)Man(a1-6)]Man(b1-4)GlcNAc(b1-4)GlcNAc
Procedure, shortened: as §1

[7] = target: Fuc(a1-2)Gal(b1-4)[Fuc(a1-3)]GlcNAc(b1-3)GalNAc
Procedure, shortened: as §1

[8] = target: Fuc(a1-2)[Gal(a1-3)]Gal(b1-4)GlcNAc
Procedure, shortened: as §1

[9] = target: Fuc(a1-2)[Gal(a1-3)]Gal(b1-4)GlcNAc(b1-2)Man(a1-3)[Fuc(a1-2)[Gal(a1-3)]Gal(b1-4)GlcNAc(b1-2)Man(a1-6)]Man(b1-4)GlcNAc(b1-4)GlcNAc
Procedure, shortened: as §1

[10] = target: Fuc(a1-2)[Gal(a1-3)]Gal(b1-4)GlcNAc(b1-2)Man(a1-3)[Fuc(a1-2)[Gal(a1-3)]Gal(b1-4)GlcNAc(b1-2)Man(a1-6)]Man(b1-4)GlcNAc(b1-4)[Fuc(a1-6)]GlcNAc
Procedure, shortened: as §1

[11] = target: Fuc(a1-2)[Gal(a1-3)]Gal(b1-4)[Fuc(a1-3)]GlcNAc(b1-3)GalNAc
Procedure, shortened: as §1

[12] = target: Fuc(a1-2)[GalNAc(a1-3)]Gal
Procedure, shortened: as §1

[13] = target: Fuc(a1-2)[GalNAc(a1-3)]Gal(b1-3)GalNAc(a1-3)[Fuc(a1-2)]Gal(b1-4)GlcNAc
Procedure, shortened: as §1

[14] = target: Gal(a1-3)Gal(b1-3)GlcNAc(b1-2)Man(a1-3)[Gal(a1-3)Gal(b1-3)GlcNAc(b1-2)Man(a1-6)]Man(b1-4)GlcNAc(b1-4)GlcNAc
Procedure, shortened: as §1

[15] = target: Gal(a1-3)Gal(b1-4)[Fuc(a1-3)]GlcNAc(b1-2)Man(a1-3)[Gal(a1-3)Gal(b1-4)[Fuc(a1-3)]GlcNAc(b1-2)Man(a1-6)]Man(b1-4)GlcNAc(b1-4)GlcNAc
Procedure, shortened: as §1

[16] = target: Gal(b1-3)GlcNAc(b1-2)Man(a1-3)[Gal(b1-3)GlcNAc(b1-2)Man(a1-6)]Man(b1-4)GlcNAc(b1-4)GlcNAc
Procedure, shortened: as §1

[17] = target: Gal(b1-3)GlcNAc(b1-2)Man(a1-3)[Gal(b1-3)GlcNAc(b1-2)Man(a1-6)]Man(b1-4)GlcNAc(b1-4)[Fuc(a1-6)]GlcNAc
Procedure, shortened: as §1

[18] = target: Gal(b1-3)[Fuc(a1-4)]GlcNAc(b1-3)Gal(b1-4)GlcNAc
Procedure, shortened: as §1

[19] = target: Gal(b1-3)[Neu5Ac(a2-6)]GlcNAc(b1-6)Gal(b1-4)Glc
Procedure, shortened: as §1

[20] = target: Gal(b1-4)GlcNAc(b1-3)Gal(b1-4)GlcNAc
Procedure, shortened: as §1

Gal4S(b1-4)GlcNAc = target: Gal4S(b1-4)GlcNAc
Procedure, shortened: as §1

Gal6S(b1-3)GlcNAc = target: Gal6S(b1-3)GlcNAc
Procedure, shortened: as §1

[21] = target: GalNAc(b1-3)Gal(a1-6)Gal(b1-4)Glc
Procedure, shortened: as §1

GalNAc(b1-4)GlcNAc = target: GalNAc(b1-4)GlcNAc
Procedure, shortened: as §1

GlcA(b1-3)GlcNAc = target: GlcA(b1-3)GlcNAc
Procedure, shortened: as §1

[22] = target: GlcNAc(a1-4)Gal(b1-4)GalNAc
Procedure, shortened: as §1

[23] = target: GlcNAc(a1-4)Gal(b1-4)GlcNAc(b1-3)Gal(b1-4)[Fuc(a1-3)]GlcNAc(b1-3)Gal(b1-4)[Fuc(a1-3)]GlcNAc
Procedure, shortened: as §1

[24] = target: GlcNAc(b1-4)[GlcNAc(b1-6)]GalNAc
Procedure, shortened: as §1

Man(a1-3)[Man(a1-6)]Man = target: Man(a1-3)[Man(a1-6)]Man
Procedure, shortened: as §1

[25] = target: Neu5Ac(a2-3)Gal(b1-3)[Neu5Ac(a2-3)Gal(b1-4)]GlcNAc
Procedure, shortened: as §1

[26] = target: Neu5Ac(a2-3)Gal(b1-4)GlcNAc(b1-3)Gal(b1-4)GlcNAc
Procedure, shortened: as §1

[27] = target: Neu5Ac(a2-3)Gal(b1-4)[Fuc(a1-3)]GlcNAc(b1-3)GalNAc
Procedure, shortened: as §1

[28] = target: Neu5Ac(a2-6)Gal(b1-4)GlcNAc(b1-2)Man(a1-3)[Man(a1-6)]Man(b1-4)GlcNAc(b1-4)GlcNAc
Procedure, shortened: as §1

[29] = target: Neu5Ac(a2-6)Gal(b1-4)GlcNAc(b1-2)Man(a1-6)[GlcNAc(b1-2)Man(a1-3)]Man(b1-4)GlcNAc(b1-4)GlcNAc
Procedure, shortened: as §1

[30] = target: Neu5Ac(a2-6)Gal(b1-4)GlcNAc(b1-3)Gal(b1-4)GlcNAc(b1-3)Gal(b1-4)GlcNAc
Procedure, shortened: as §1

[31] = target: Neu5Ac(a2-6)Gal(b1-4)GlcNAc(b1-3)GalNAc
Procedure, shortened: as §1

B1: Gal 2 (Canis lupus) (protein)
chain: MSGKFEVMNMDMKLGGTLKIKGKIAGDADGFVINLGQGSDKLNLHFNPRFHESVIVCNSRNWGQEQRDKHMCFSPGSEVKFTVTFENDGFKVKLPDGHQLTFPNRLGHSHLSYLGVQGGLKVSSFKIE
[1]
  glycan array binding signal (z-score): -0.028
[2]
  glycan array binding signal (z-score): 0.019
[3]
  glycan array binding signal (z-score): 1.43
[4]
  glycan array binding signal (z-score): 0.046
[5]
  glycan array binding signal (z-score): -0.156
[6]
  glycan array binding signal (z-score): 0.795
[7]
  glycan array binding signal (z-score): 0.409
[8]
  glycan array binding signal (z-score): 0.681
[9]
  glycan array binding signal (z-score): 15.5
[10]
  glycan array binding signal (z-score): 6.28
[11]
  glycan array binding signal (z-score): 0.088
[12]
  glycan array binding signal (z-score): -0.339
[13]
  glycan array binding signal (z-score): -0.173
[14]
  glycan array binding signal (z-score): 0.082
[15]
  glycan array binding signal (z-score): 0.339
[16]
  glycan array binding signal (z-score): 0.14
[17]
  glycan array binding signal (z-score): 0.051
[18]
  glycan array binding signal (z-score): 0.099
[19]
  glycan array binding signal (z-score): -0.068
[20]
  glycan array binding signal (z-score): -0.157
Gal4S(b1-4)GlcNAc
  glycan array binding signal (z-score): 1.7
Gal6S(b1-3)GlcNAc
  glycan array binding signal (z-score): -0.457
[21]
  glycan array binding signal (z-score): 0.131
GalNAc(b1-4)GlcNAc
  glycan array binding signal (z-score): -0.029
GlcA(b1-3)GlcNAc
  glycan array binding signal (z-score): 2.91
[22]
  glycan array binding signal (z-score): -0.278
[23]
  glycan array binding signal (z-score): 1.2
[24]
  glycan array binding signal (z-score): -0.114
Man(a1-3)[Man(a1-6)]Man
  glycan array binding signal (z-score): 0.15
[25]
  glycan array binding signal (z-score): -0.369
[26]
  glycan array binding signal (z-score): 0.01
[27]
  glycan array binding signal (z-score): 1.21
[28]
  glycan array binding signal (z-score): -0.076
[29]
  glycan array binding signal (z-score): -0.361
[30]
  glycan array binding signal (z-score): -0.293
[31]
  glycan array binding signal (z-score): 0.102

Reference: the supplement of paper PMC8728848
